Assay [1] addresses Thyrotropin receptor (Homo sapiens) (UniProt P16473). The assay is described as follows: qHTS assay to identify small molecule antagonists of the thyroid stimulating hormone receptor (TSHR) signaling pathway (AID 1259385; calls by dose curve; note: nearly all actives have a fitted effect of over 20% in size). The procedure, abridged: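 TSHR-HEK293 cells were plated and held 18 h at 37C/5% CO2, then given compound plus Ro20-1724 and stimulated with TSH at 1.5 ng/mL final. After 30 min at room temperature, cAMP was detected with cAMP-d2/anti-cAMP-cryptate (1 h) by fluorescence.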
On the technique in general: Quantitative high-throughput screening tests each substance at several concentrations.

Assay [2] can be described thus: qHTS assay to identify small molecule agonists of the estrogen receptor alpha (ER-alpha) signaling pathway in the presence of an antagonist - cell viability counter screen (AID 1259386). Note: series mostly up to about 92 µM; nearly all actives have a fitted effect of over 30% in size. Put shortly:
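Compounds tested at 15 concentrations for 22 h at 37C alongside 10.0nM (final) ICI-182,780 antagonist, in VM7Luc4E2 cells grown in phenol red-free, charcoal-stripped medium. Viability read by CellTiter-Fluor fluorescence after 1 h reagent incubation.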

Assay [3] concerns the target Progesterone receptor (Homo sapiens) (UniProt P06401). The assay is described as follows: qHTS assay to identify small molecule agonists of the progesterone receptor (PR) signaling pathway (AID 1346784; calls by dose curve; note: nearly all actives have a fitted effect of over 30% in size; note: potency is the fitted concentration of half-maximal effect). Put shortly: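 Compounds were tested for PR agonism in HEK 293T cells bearing a beta-lactamase gene under UAS control. Treatment lasted 16 hr at 37C; signal came from fluorescence of a FRET substrate.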

Assay [4] is described as follows: qHTS assay to identify small molecule antagonists of the progesterone receptor (PR) signaling pathway - cell viability counter screen (AID 1346798). Note: series mostly up to about 92 µM; nearly all actives have a fitted effect of over 50% in size. The procedure, abridged: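 Following a 4 hr attachment, PR-UAS-bla HEK293T cells in charcoal-stripped FBS medium were exposed to compounds with R5020 for 16 hr; CellTiter-Glo was added and luminescence read after 30 min at room temperature.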

A short description of assay [5]: qHTS assay to identify small molecule agonists of the progesterone receptor (PR) signaling pathway - cell viability counter screen (AID 1346799; calls by dose curve; note: nearly all actives have a fitted effect of over 45% in size). Put shortly: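 Here, 3,000 PR-UAS-bla HEK293T cells per well were treated with compounds for 16 hr after a 6 hr preincubation at 37C and 5% CO2; cell viability is the CellTiter-Glo luminescence signal.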
Assay [6] is described as follows: qHTS assay to identify small molecule antagonists of the TGF-beta/Smad signaling pathway - cell viability counter screen (AID 1346824). Note: nearly all actives have a fitted effect of over 50% in size. The procedure, abridged:
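SBE-bla HEK 293T cells were plated overnight at 37 C, then given compounds in DMSO plus TGF-beta1 (added as 0.25 ng/mL solution) for 5 hr. After the bla read, CellTiter-Glo was added to the same wells and luminescence read after 30 min at room temperature.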

Assay [7] is described as follows: qHTS assay to identify small molecule agonists of the TGF-beta/Smad signaling pathway - cell viability counter screen (AID 1346829). Note: top concentration of the series differs between compounds; nearly all actives have a fitted effect of over 45% in size. The procedure, abridged:
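Here the cytotoxicity of library compounds is measured in SBE-bla HEK 293T cells treated for 5 hr, using CellTiter-Glo added to wells already read for the beta-lactamase reporter.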

Assay [8] addresses Thyrotropin-releasing hormone receptor (Homo sapiens) (UniProt P34981). Briefly: qHTS assay to identify small molecule antagonists of the thyrotropin-releasing hormone receptor (TRHR) signaling pathway (AID 1346877; active = well fitted inhibition curve with a large enough effect in the repeat runs, not every such curve was filed as active; note: series mostly up to about 51 µM). Put shortly: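 Antagonist mode: after a 5 min room-temperature compound exposure, cells were stimulated with 1 nM (final) TRH. Dye-loaded TRHR-HEK293 cells were used, and calcium-dependent fluorescence was followed for 3 min, with 15-point titrations run in triplicate.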

Assay [9] addresses Progesterone receptor (Homo sapiens) (UniProt P06401). Briefly: qHTS assay to identify small molecule antagonists of the progesterone receptor (PR) signaling pathway (AID 1346795; active = well fitted inhibition curve with a large enough effect in the signal ratio in the repeat runs, not every such curve was filed as active; the % refers to the signal ratio; note: potency is the fitted concentration of half-maximal effect). Put shortly:
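In HEK293T cells bearing the PR-UAS-bla reporter, compound effects on promegestone-driven (1 nM) beta-lactamase expression are assessed after 16 hr using a fluorescent FRET substrate incubated 2 hr at room temperature.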

Assay [10] in a line: qHTS assay to identify small molecule agonists of the TGF-beta/Smad signaling pathway (AID 1346859; active = well fitted activation curve with a large enough effect in the signal ratio in the repeat runs, not every such curve was filed as active; the % refers to the signal ratio; note: series mostly up to about 77 µM). The procedure, abridged:
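Each well held 4,000 SBE-bla HEK 293T cells incubated overnight before compound addition; 5 hr later the cleavable FRET substrate went on for 2 hr at room temperature, and fluorescence was read at two emissions.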

SMILES strings stand for the structures. A number with no mark means an inactive call. Records with an inconclusive call do not appear. Active and inactive are the calls of the source. Unless noted, calls come from the whole dose curve; as a rule, active = well fitted curve in the direction sought with a large enough effect in the repeat runs; inconclusive = weak or mixed curves; inactive = no such curve, though single readings can be large; an effect the other way counts as inactive or inconclusive.
% is set by controls: 0 for no effect and ±100 for the full control effect.

Sequence of Thyrotropin-releasing hormone receptor (Homo sapiens) (P34981 whole entry, looked up): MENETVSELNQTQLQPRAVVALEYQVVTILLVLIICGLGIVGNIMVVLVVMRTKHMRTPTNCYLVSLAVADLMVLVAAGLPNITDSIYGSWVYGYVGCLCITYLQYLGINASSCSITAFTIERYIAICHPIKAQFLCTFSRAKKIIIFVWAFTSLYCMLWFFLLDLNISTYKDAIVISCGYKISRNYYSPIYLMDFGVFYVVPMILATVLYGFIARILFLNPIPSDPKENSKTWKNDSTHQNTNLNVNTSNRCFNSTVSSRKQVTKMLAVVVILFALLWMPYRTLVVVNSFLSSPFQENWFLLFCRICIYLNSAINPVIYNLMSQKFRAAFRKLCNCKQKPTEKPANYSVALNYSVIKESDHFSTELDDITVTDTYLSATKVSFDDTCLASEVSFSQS
Sequence of Progesterone receptor (Homo sapiens) (P06401 whole entry, looked up): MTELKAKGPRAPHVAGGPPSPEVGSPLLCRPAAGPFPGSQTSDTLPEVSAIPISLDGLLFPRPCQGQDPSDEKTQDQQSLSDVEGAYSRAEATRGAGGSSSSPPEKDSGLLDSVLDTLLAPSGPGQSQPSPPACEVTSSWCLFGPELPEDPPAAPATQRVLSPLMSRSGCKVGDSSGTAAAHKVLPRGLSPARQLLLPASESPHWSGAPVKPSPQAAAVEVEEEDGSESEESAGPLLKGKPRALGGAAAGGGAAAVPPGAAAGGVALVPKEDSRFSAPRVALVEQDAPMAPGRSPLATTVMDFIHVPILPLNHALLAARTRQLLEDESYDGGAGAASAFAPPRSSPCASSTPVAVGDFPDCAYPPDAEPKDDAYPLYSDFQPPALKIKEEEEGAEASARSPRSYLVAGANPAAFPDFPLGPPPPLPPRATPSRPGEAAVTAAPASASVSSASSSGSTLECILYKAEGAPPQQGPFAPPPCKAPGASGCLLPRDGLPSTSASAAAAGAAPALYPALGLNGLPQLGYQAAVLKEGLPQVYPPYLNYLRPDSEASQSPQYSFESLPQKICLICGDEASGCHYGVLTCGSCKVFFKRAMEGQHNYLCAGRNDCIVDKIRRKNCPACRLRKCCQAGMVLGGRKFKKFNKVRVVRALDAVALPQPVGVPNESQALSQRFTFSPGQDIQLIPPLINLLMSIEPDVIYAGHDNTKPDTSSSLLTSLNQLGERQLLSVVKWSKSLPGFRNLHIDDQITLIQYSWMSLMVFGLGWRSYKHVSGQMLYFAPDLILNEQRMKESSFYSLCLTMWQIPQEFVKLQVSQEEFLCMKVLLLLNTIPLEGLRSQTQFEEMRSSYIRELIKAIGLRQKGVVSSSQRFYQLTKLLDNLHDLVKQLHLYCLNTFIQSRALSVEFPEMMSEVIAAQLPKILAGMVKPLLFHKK
Sequence of Thyrotropin receptor (Homo sapiens) (P16473 whole entry, looked up): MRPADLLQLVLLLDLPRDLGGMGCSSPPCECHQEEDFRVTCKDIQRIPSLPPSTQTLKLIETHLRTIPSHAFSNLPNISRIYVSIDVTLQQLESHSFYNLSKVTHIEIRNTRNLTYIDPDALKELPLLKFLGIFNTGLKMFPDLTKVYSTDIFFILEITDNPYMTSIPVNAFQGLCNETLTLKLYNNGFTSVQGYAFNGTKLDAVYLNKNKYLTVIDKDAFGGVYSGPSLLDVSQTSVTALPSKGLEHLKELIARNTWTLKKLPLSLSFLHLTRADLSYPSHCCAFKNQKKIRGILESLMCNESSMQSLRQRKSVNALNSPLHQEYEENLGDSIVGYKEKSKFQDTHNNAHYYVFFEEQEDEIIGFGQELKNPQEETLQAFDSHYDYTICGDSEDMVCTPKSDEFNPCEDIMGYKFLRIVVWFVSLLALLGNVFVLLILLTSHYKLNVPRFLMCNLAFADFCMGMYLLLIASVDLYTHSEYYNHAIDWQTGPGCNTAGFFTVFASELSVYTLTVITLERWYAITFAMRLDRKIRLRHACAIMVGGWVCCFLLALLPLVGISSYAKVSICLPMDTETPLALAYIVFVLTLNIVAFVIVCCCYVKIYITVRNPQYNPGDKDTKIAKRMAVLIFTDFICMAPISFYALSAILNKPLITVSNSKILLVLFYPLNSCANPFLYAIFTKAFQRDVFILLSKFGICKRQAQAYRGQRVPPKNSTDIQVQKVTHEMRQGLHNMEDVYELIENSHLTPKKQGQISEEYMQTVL

Take `CNC(=O)Oc1cc(C)c(N(C)C)c(C)c1`: the compound was called inactive in assay [1] and in assay [6]. Also, the Potency result in assay [2], in assay [3], in [4], in assay [5], in assay [7] and in [8] was “inactive” in each case.
On to `CC(C)NCC(O)c1ccc([N+](=O)[O-])cc1` (configuration not stated), for which the result in assay [1] and in assay [6] was inactive. Besides, the Potency entry in assay [2], in assay [9], in assay [5], in assay [7] and in assay [8] was “inactive” each time.
With `ClC(Cl)(Cl)Cl`, the result in [1], in [6] and in assay [10] was inactive. Besides, the Potency entry in assay [2], in assay [9], in assay [4], in [5], in assay [7] and in assay [8] was “inactive” each time.
Regarding `CC(C)(C)C(=O)Cl`, the compound was classed as inactive in assay [1], in assay [6] and in assay [10]. Also, the Potency entry in assay [2], in assay [5], in assay [7] and in [8] was “inactive” throughout.
As to `CCN(CC)CCOC(=O)C(O)(c1ccccc1)c1ccccc1`, the compound was called inactive in [1], in [6] and in [10]. The Potency entry in assay [2], in assay [9], in assay [5], in [7] and in [8] was “inactive” throughout.
For `Cc1cccc2sc3nncn3c12`, in assay [1], the compound was classed as inactive. Moreover, the Potency entry in assay [2], in assay [9], in assay [5], in assay [7] and in assay [8] was “inactive” each time.
As for `O=C(CCl)NCO`, the call in assay [1], in [6] and in assay [10] was inactive. Besides, the Potency entry in assay [2], in assay [9], in [4] and in [7] was “inactive” each time.
For `Clc1ccc(C(Cl)(Cl)Cl)cn1`, the compound was classed as inactive in assay [1], in assay [6] and in [10]. The Potency result in assay [2], in [3], in assay [9] and in assay [8] was “inactive” in each case.
Take `Cl/C=C/CCl`: the compound was classed as inactive in assay [1], in [6] and in [10]. Besides, the Potency result in assay [2], in [3] and in [5] was “inactive” throughout.
Turning to `CCCN1CCC[C@@H]2Cc3[nH]ncc3C[C@H]21`, the call in assay [1], in assay [6] and in assay [10] was inactive. The Potency entry in assay [2], in [9], in assay [4], in assay [5] and in assay [8] was “inactive” throughout.
In the case of `C=CCc1cc(OC)c2c(c1)OCO2`, the result in assay [1] and in assay [6] was inactive. Moreover, the Potency result in assay [2], in assay [3], in [4], in [5] and in assay [8] was “inactive” throughout.
Consider `CCOC(=O)C(SP(=S)(OC)OC)c1ccccc1` (configuration not stated), for which the outcome in assay [1], in [6] and in assay [10] was inactive. For the same compound, the Potency result in [2], in assay [4], in assay [5] and in assay [8] was “inactive” in each case. Further, the Potency in [9] was 48.6 µM (active).
Regarding `C#CCOC(=O)/C=C(C)/C=C/CC(C)CCCC(C)C` (configuration not stated), the result in assay [1] and in assay [6] was inactive. In addition, the Potency entry in assay [2], in assay [9], in assay [4], in assay [5], in assay [7] and in assay [8] was “inactive” throughout.
For `COC(=O)c1ccccc1CS(=O)(=O)NC(=O)Nc1nc(OC)cc(OC)n1`, the call in assay [1], in assay [6] and in assay [10] was inactive. Further, the Potency entry in assay [2], in assay [9], in assay [4], in assay [5] and in [7] was “inactive” throughout.
Consider `ClCC1CO1` (configuration not stated), for which the compound was called inactive in assay [1], in [6] and in assay [10]. For the same compound, the Potency result in assay [2], in assay [4], in assay [5], in [7] and in [8] was “inactive” throughout.
As to `C[N+]1(C)CCCCC1`, the compound was classed as inactive in [1], in [6] and in assay [10]. Besides, the Potency result in assay [2], in [9], in assay [7] and in assay [8] was “inactive” throughout.
Regarding `CCOC(=O)CC(SP(=S)(OC)OC)C(=O)OCC` (configuration not stated), the outcome in assay [1], in assay [6] and in [10] was inactive. In addition, the Potency result in assay [9], in assay [4], in assay [5], in assay [7] and in assay [8] was “inactive” each time.
For the compound `C[C@]12C=CC(=O)C=C1CC[C@@H]1[C@@H]2CC[C@@]2(C)[C@H]1CC[C@]2(C)O`, the outcome in assay [1], in [6] and in assay [10] was inactive. Moreover, in assay [3], the Potency was 3.35 µM (active). Further, the Potency result in assay [9], in assay [7] and in assay [8] was “inactive” in each case.
Turning to `Oc1ccc(Cc2ccc(O)cc2)cc1`, the compound was called inactive in [1]. For the same compound, the Potency entry in assay [3], in assay [4] and in assay [7] was “inactive” in each case.
`O=[N+]([O-])CCO`: the Potency result in assay [2], in assay [3], in assay [9], in [4], in [5] and in assay [7] was “inactive” each time. In addition, the call in assay [6] and in assay [10] was inactive.
As to `CCCC(C)(COC(N)=O)COC(N)=O`, the Potency entry in assay [2], in assay [3], in [9], in assay [4] and in [5] was “inactive” throughout. For the same compound, in assay [6], the compound was called inactive.
Turning to `Brc1c(Br)c(Br)c(Br)c(Br)c1Br`, in [1], the activity change, negative = inhibition is 0.318% [at 8.39 µM]. Further, the values for the activity change, negative = cytotoxicity in assay [4] and in assay [5] were -1.74% [at 8.39 µM] and 33% [at 8.39 µM], respectively. The viability change, negative = cytotoxic in [6] is -1.01% [at 6.97 µM]. In addition, in [10], the activation was 3.82% [at 6.97 µM].
On to `c1ccc2c(c1)CCNC2`, for which the compound was classed as inactive in assay [1], in assay [6] and in assay [10]. The Potency result in assay [4], in assay [5], in assay [7] and in [8] was “inactive” throughout.
In the case of `CS(=O)(=O)Cl`, the result in assay [1], in assay [6] and in assay [10] was inactive. For the same compound, the Potency entry in assay [3], in assay [9], in assay [4], in assay [5], in assay [7] and in assay [8] was “inactive” throughout.
Turning to `[O-][Br+2]([O-])O`, the Potency entry in assay [2], in assay [3], in assay [9], in [4], in [5] and in assay [7] was “inactive” in each case. Besides, in assay [6], the result was inactive.
For `N#CC(Br)(Br)C(N)=O`, the compound was classed as inactive in assay [1], in assay [6] and in [10]. Also, the Potency entry in assay [3], in [9], in [4], in assay [5], in [7] and in assay [8] was “inactive” throughout.
For the compound `CC(Cc1ccccc1)NCCn1cnc2c1c(=O)n(C)c(=O)n2C` (configuration not stated), the compound was classed as inactive in [1], in [6] and in assay [10]. The Potency entry in assay [3], in [9], in [4], in [5], in [7] and in assay [8] was “inactive” each time.
As for `CCN[C@H](C)Cc1cccc(C(F)(F)F)c1`, the compound was classed as inactive in assay [1] and in assay [10]. In addition, the Potency entry in assay [9] and in [8] was “inactive” throughout.
`C=CCC1(C(C)CC)C(=O)NC(=O)NC1=O` (configuration not stated): the compound was classed as inactive in [1], in assay [6] and in assay [10]. In addition, the Potency result in assay [5] and in assay [7] was “inactive” in each case.
As for `ClCCCCl`, the Potency result in assay [2], in assay [3], in assay [9], in [4], in assay [5] and in assay [7] was “inactive” each time. The outcome in assay [6] and in assay [10] was inactive.
As for `O=C(O)C(Br)(Br)Br`, the compound was called inactive in assay [1], in assay [6] and in assay [10]. The Potency result in assay [9], in [4] and in [5] was “inactive” in each case.
Turning to `COc1cccc([C@@]2(O)CCCC[C@@H]2CN(C)C)c1`, the Potency entry in assay [2], in [3], in assay [9], in assay [4], in assay [5] and in assay [7] was “inactive” throughout. The call in assay [6] and in assay [10] was inactive.
With `O=C(Cl)C(Cl)(Cl)Cl`, the outcome in [1], in assay [6] and in [10] was inactive. Besides, the Potency result in assay [3], in assay [9], in assay [5], in [7] and in assay [8] was “inactive” throughout.

Values taken from PubChem BioAssay (Tox21).
